Data taken from the supplement of paper PMC4206461.

tested on: Pseudomonas aeruginosa PA14 dppA1-A5 penta mutant + pBBR5.DppA1 (PA14_58350); assay: respiration area under curve with compound as sole nitrogen source, 24 h (OmniLog AUC (arbitrary units)); higher = more respiration / better utilisation as nitrogen source, active = 2000 or more
Experimental: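 Biolog Phenotype MicroArray plates PM6-PM8: each di/tripeptide is the sole nitrogen source. Tetrazolium reduction was read in the OmniLog for 24 h at 37°C and summarised as area under the respiration curve (arbitrary units). Values below 2000 count as no respiration. Strain is the SBP penta mutant complemented with DppA1 on a plasmid under its native promoter. Lys/His/Cys peptides are excluded.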

Respiration area under curve, active:
O=C(O)CNC(=O)[C@@H]1CCCN1 (plate: PM7) 6590
C[C@H](NC(=O)[C@@H](N)Cc1c[nH]c2ccccc12)C(=O)O (plate: PM7) 2360
C[C@H](NC(=O)[C@@H](N)[C@@H](C)O)C(=O)O (plate: PM7) 8470
NC(=O)CC[C@H](NC(=O)[C@@H](N)CCC(N)=O)C(=O)O (plate: PM6) 6630
NC(N)=NCCC[C@H](N)C(=O)N[C@@H](CCC(=O)O)C(=O)O (plate: PM6) 8440
NC(N)=NCCC[C@H](N)C(=O)N[C@@H](CC(=O)O)C(=O)O (plate: PM6) 7970
NC(N)=NCCC[C@H](N)C(=O)N[C@@H](Cc1ccc(O)cc1)C(=O)O (plate: PM6) 8490
NC(=O)C[C@H](NC(=O)[C@@H]1CCCN1)C(=O)O (plate: PM8) 11600
CC(C)C(NC(=O)C1CCCN1)C(=O)O (stereo not given) (plate: PM8) 5180
NCC(=O)N[C@@H](CC(=O)O)C(=O)O (plate: PM8) 4090
CC(C)C[C@H](NC(=O)[C@@H](N)Cc1ccc(O)cc1)C(=O)O (plate: PM7) 6720
N[C@@H](Cc1ccccc1)C(=O)NCC(=O)O (plate: PM7) 6420
CC(C)C[C@H](NC(=O)[C@@H](N)[C@@H](C)O)C(=O)O (plate: PM7) 4760
CC[C@H](C)[C@H](NC(=O)[C@H](C)N)C(=O)O (plate: PM8) 7110
CC[C@H](C)[C@H](NC(=O)[C@@H](N)Cc1ccc(O)cc1)C(=O)O (plate: PM8) 6990
NC(=O)CC[C@H](NC(=O)[C@@H]1CCCN1)C(=O)O (plate: PM7) 9270
CC(C)[C@H](NC(=O)[C@@H](N)Cc1ccccc1)C(=O)O (plate: PM8) 5720
NCC(=O)N[C@@H](CO)C(=O)O (plate: PM6) 6080
CSCC[C@H](N)C(=O)NCC(=O)O (plate: PM7) 3910
C[C@H](N)C(=O)N[C@@H](Cc1c[nH]c2ccccc12)C(=O)O (plate: PM6) 3700
C[C@@H](O)[C@H](N)C(=O)N[C@@H](CO)C(=O)O (plate: PM8) 5330
NCC(=O)N[C@@H](CCCN=C(N)N)C(=O)O (plate: PM6) 7640
CC[C@H](C)[C@H](NC(=O)CN)C(=O)O (plate: PM8) 4580
N[C@@H](Cc1ccccc1)C(=O)N[C@@H](Cc1ccc(O)cc1)C(=O)O (plate: PM8) 2050
C[C@H](NC(=O)CNC(=O)CN)C(=O)O (plate: PM8) 4350
CC(C)[C@H](N)C(=O)N[C@H](C(=O)O)C(C)C (plate: PM7) 6680
N[C@@H](Cc1ccc(O)cc1)C(=O)N[C@@H](Cc1c[nH]c2ccccc12)C(=O)O (plate: PM7) 2730
CC[C@H](C)[C@H](NC(=O)[C@@H](N)Cc1ccccc1)C(=O)O (plate: PM7) 7890
CC(C)C[C@H](N)C(=O)NCC(=O)O (plate: PM6) 5940
CC[C@H](C)[C@H](N)C(=O)NCC(=O)O (plate: PM6) 2560
O=C(O)[C@H](CO)NC(=O)[C@@H]1CCCN1 (plate: PM8) 5440
CC(C)C[C@H](N)C(=O)N[C@@H](C)C(=O)O (plate: PM6) 7500
CSCCC(NC(=O)C(N)C(C)C)C(=O)O (stereo not given) (plate: PM8) 2570
C[C@H](NC(=O)CN)C(=O)O (plate: PM6) 2380

Respiration area under curve, inactive:
N[C@@H](CCC(=O)O)C(=O)N[C@@H](Cc1c[nH]c2ccccc12)C(=O)O (plate: PM6) 1820
N[C@@H](Cc1c[nH]c2ccccc12)C(=O)N[C@@H](Cc1ccc(O)cc1)C(=O)O (plate: PM7) 292
CC[C@H](C)[C@H](N)C(=O)N[C@@H](CCSC)C(=O)O (plate: PM6) 289
CSCCC(N)C(=O)NC(CCSC)C(=O)O (stereo not given) (plate: PM7) 0
NCC(=O)NCC(=O)NCC(=O)O (plate: PM8) 940
CC(C)C[C@H](NC(=O)[C@@H](C)N)C(=O)O (plate: PM8) 286
